Rows were chosen to be rich in hits. Some 3.5% of all compounds tested hit in one or more screens of this group.
FBW7 act – activators of human E3 ligase FBW7; Q969H0; AlphaScreen FBW7–phospho-cyclin E peptide binding, activator screen; normalized activity (activation), % at 26.1 µM; 650,000 tested, 0.13% active; AID 1259310; in the data active = normalized activity above about 1.9%;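 note: purified mutant Fbw7 with reduced substrate affinity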
TEAD-YAP inh – TEAD-YAP interaction inhibition; inhibition, % at 9.12 µM; AID 1259422; HEK-TIYL cells, TEAD-Gal4/YAP UAS-luciferase luminescence; 640,000 tested, 1.4% active; in the data active = inhibition above about 32%
GPR151 activ – activates the human receptor GPR151; Q8TDV0; PathHunter beta-arrestin GPR151 cells, luminescence; activation, % at 11.2 µM; 650,000 tested, 1% active; AID 1508602; in the data active = activation above about 4.9%
Target sequence (Q8TDV0 whole entry, looked up): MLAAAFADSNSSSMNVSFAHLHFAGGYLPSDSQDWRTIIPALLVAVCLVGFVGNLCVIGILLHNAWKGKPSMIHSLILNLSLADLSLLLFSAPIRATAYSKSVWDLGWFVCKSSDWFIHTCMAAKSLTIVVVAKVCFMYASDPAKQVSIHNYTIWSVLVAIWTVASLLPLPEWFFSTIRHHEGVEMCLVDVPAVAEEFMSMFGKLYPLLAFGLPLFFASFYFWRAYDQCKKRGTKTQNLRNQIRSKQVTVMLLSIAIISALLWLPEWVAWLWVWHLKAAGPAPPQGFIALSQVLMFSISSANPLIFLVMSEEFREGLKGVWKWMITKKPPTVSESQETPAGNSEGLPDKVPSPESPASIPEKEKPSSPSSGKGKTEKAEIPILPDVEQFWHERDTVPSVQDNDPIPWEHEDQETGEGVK
MITF primary – blocks human microphthalmia-associated transcription factor | O75030 | AlphaScreen MITF homodimerization, bead proximity signal | inhibition, % at 2.6 µM | 650,000 tested, 0.91% active; in the data active = inhibition above about 50%
A number is an active result; – = inactive; · = not tested or not shown.

SMILES	FBW7 act	TEAD-YAP inh	GPR151 activ	MITF primary
O=C(Nc1ccc2c(c1)CN(C(=O)c1ccco1)CC2)c1ccc(F)c(F)c1	–	–	–	–
COc1ccc(C(=O)Nc2ccccc2C(=O)NC(C(=O)NNC(=O)c2ccccc2Br)C(C)C)cc1 (stereo not given)	–	–	–	–
Cn1c2c(c(=O)n(C)c1=O)C(c1ccc(Cl)cc1)C1=C(COC1=O)N2 (stereo not given)	–	–	–	–
O=C(Oc1ccc(N2C(=O)C=CC2=O)cc1)c1cccc2ccccc12	1.9	–	–	–
CCOC(=O)C1=C(C)NC(SCC(N)=O)=C(C#N)C1c1cccc([N+](=O)[O-])c1 (stereo not given)	–	48.9	–	–
COc1ccc(N2C(=O)/C(=C/C=C/c3ccco3)C(=O)NC2=S)c(OC)c1	–	–	–	76
NC(=O)c1ccnc(Nc2ccc3ncccc3c2)c1	–	–	–	–
CCOc1ccc(NC(=O)C2C3C=CC4(O3)C2C(=O)N(CCC(C)C)C4C(=O)NC2CCCCC2)cc1 (stereo not given)	–	–	–	–
COc1ccc(C)cc1N(CC(=O)Nc1ccccc1F)S(C)(=O)=O	–	–	–	–
CCOC(=O)C1Nc2c(ccc(C(=O)O)c2C)C2C=CCC12 (stereo not given)	–	–	–	66
COc1ccc(C(=O)NCC(c2cccnc2)N2CCOCC2)cc1 (stereo not given)	–	–	–	–
Fc1ccc(CSc2nn3cnnc3s2)cc1	–	58	–	–
CCc1nnc(NC(=O)CN2CCN(c3ccc(C(C)=O)cc3)CC2)s1	–	31.9	–	–
Cc1ccc(C2=CC(c3ccc(F)c(Br)c3)n3c(nc4ccccc43)N2)cc1 (stereo not given)	–	52	–	–
NS(=O)(=O)c1ccc(NC(=S)N2CCC3(CC2)OCCO3)cc1	–	–	–	–
CC(=O)Nc1ccc(C(C)(C)C)cc1[N+](=O)[O-]	–	–	–	–
COc1ccc(/C=C/C(=O)N(Cc2ccccc2)Cc2ccccc2)cc1	–	–	–	–
O=C(c1ccc2nc(-c3cccs3)c(-c3cccs3)nc2c1)N1CCOCC1	–	–	–	–
N#Cc1c(N)nc(SCC(=O)c2ccc(F)cc2)c(C#N)c1-c1ccc(O)cc1	–	34.2	–	–
Cn1nnnc1Sc1nc(CN2CCOCC2)nc2scc(-c3cccs3)c12	–	61	–	–
Cc1ccc(C(=O)C2C(c3cccs3)C(C#N)(C#N)C3C=Cc4ccccc4N23)cc1 (stereo not given)	–	43	–	–
Cc1nn(C)c(C)c1-c1cc(NCCc2ccc(O)cc2)nc(N)n1	–	37	–	–
Fc1ccc(CNc2ncnc3ccccc23)cc1	–	55	–	–
COc1ccc(C2=NN(C(=O)c3cc(OC)c(OC)c(OC)c3)C(c3ccc(C)cc3)C2)cc1OC (stereo not given)	–	46	–	–
Cc1ccc(CNC(=O)CCSc2ccccc2)cc1	–	–	–	–
SMILES	FBW7 act	TEAD-YAP inh	GPR151 activ	MITF primary
Cc1cc(-c2cnc(N3CCCC3)nc2C2CCCN(C(=O)c3ccco3)C2)on1 (stereo not given)	–	51	–	–
COc1cccc(CN2CCN(Cc3ccccn3)[C@@H](C)C2)c1	–	–	–	–
OCCC1CN(C2CCCC2)CCN1Cc1ccc(F)c(F)c1 (stereo not given)	–	–	–	–
COc1ccc(CCNc2nc(Nc3ccc(N4CCOCC4)cc3)ncc2C)cc1	–	64	–	–
Cn1cc(-c2ccc3cnc(Nc4ccc(-n5cnc(N6CCOCC6)n5)cc4)nc3c2OCCN2CCOCC2)cn1	–	96	–	–
C/C(=N/Nc1nc(-c2ccccc2)cs1)C(C)(C)C	–	60.9	–	–
Cc1ccc(C)n1-c1cc(Cl)ccc1C(=O)O	–	–	–	81
COCCNc1ccc2ncc(-c3cccc(NC(C)=O)c3)n2n1	–	56.1	–	–
Cc1cc2nccc(NC(=O)CSc3ccccc3)n2n1	2.1	–	–	–
Cc1ccc2oc(-c3ccc(C)c(NC(=O)c4ccccc4C)c3)nc2c1	–	–	–	–
CN(C)CCNC(=O)c1ccc(S(=O)(=O)c2ccc(Br)cc2)c([N+](=O)[O-])c1	–	55	–	–
CCOc1ccc(-c2cn[nH]c2N)cc1	–	48	–	–
O=C(/C=C\Nc1ccc2c(c1)OCO2)c1ccc2ccccc2c1	–	–	–	–
Cc1cc(=O)n2c(n1)SCC2CC(=O)N1CCOCC1 (stereo not given)	–	–	–	–
COCCN1C(=O)CC[C@@]23C1=NC(C(=O)OC)=C(C(=O)OC)[C@@H]2N(Cc1ccccc1)c1ccccc13	–	·	–	–
COc1ccc(N(CC(=O)c2ccc(C3CCCCC3)cc2)C2=NCCCCC2)c(OC)c1	–	55	–	–
Cc1ccc(N2C(=O)/C(=C/c3ccc(-c4ccc(Cl)c(Cl)c4)o3)C=C2c2ccccc2)c(C)c1	–	–	–	–
C(=C\c1ccc2ccccc2n1)/c1cccnc1	–	77	–	–
Cc1ncn(-c2ccc(Nc3ncc(Cl)c(-c4cnn(C)c4)n3)cc2)n1	–	72	–	–
O=C(CCC1(Cc2ccc(F)cc2)CCC(=O)N1)NCc1c(F)cccc1F (stereo not given)	–	36	–	–
Fc1ccc(N2CN(Cc3ccco3)CNC2=S)cc1	–	–	–	–
CC(C)(C)c1ccc(-c2ncc3ccccn23)cc1	–	72	–	–
CC(=O)c1cc(O)c(SC(C)C)nc1C	–	–	–	–
Cc1cc(C)c(CN2CCc3nnc(CCNC(=O)COc4ccccc4)n3CC2)cc1C	–	–	–	–
O=C(C1CC12CCN(Cc1ccc3c(c1)OCO3)CC2)N1CCN(Cc2ccccn2)CC1 (stereo not given)	–	–	–	–
SMILES	FBW7 act	TEAD-YAP inh	GPR151 activ	MITF primary
COc1ccc(NC(=O)c2ccccc2NC(=O)c2ccccc2Cl)cc1	–	–	–	–
COc1ccc2c(c1)CC(C(=O)Nc1ccc(-c3cn[nH]c3)cc1OCCCO)CO2 (stereo not given)	–	–	–	–
O=C1CCCN1CCCNc1nc(Nc2ccccn2)nc2c1ncn2-c1ccccc1	–	–	–	–
Cc1ccn2cc(-c3ccc(NC(=O)CCc4ccccc4)cc3)nc2n1	–	–	–	–
CC(C)(C)c1ccc(C(=O)Nc2nnc(COc3ccccc3)s2)cc1	–	–	–	–
O=C(Cn1nnc(-c2ccccc2NC(=O)C2CCCCC2)n1)NC1CCCC1	–	–	–	–
Cc1ccc(-c2nnc(Nc3ccccc3)o2)cc1	–	44.3	–	–
Cc1ccc(N2C(=O)c3ccc(C(=O)Nc4cccc(O)c4)cc3C2=O)cc1C	–	–	–	–
O=C(CO)N/N=C\c1c(F)cccc1Cl	–	–	–	–
Cc1cc2c(NC3CCCN(C(=O)C(O)c4ccc(Cl)cc4)C3)cccc2nn1 (stereo not given)	–	–	–	56
Cc1nc2cc(Cl)c([N+](=O)[O-])cc2s1	2.0	–	–	–
Cc1[nH]cnc1CN1CCCC(C(=O)c2ccc(Oc3ccccc3)cc2)C1 (stereo not given)	–	33	–	–
CN1CCN(C(=S)Nc2cccc(Cl)c2)CC1	–	–	–	–
Cc1cc2oc(C(=O)Nc3cccnc3)c(C)c2cc1C	–	–	–	–
